Bioassay records: PubChem, Broad Institute
Pf Dd2 growth: blocks growth of Plasmodium falciparum Dd2 parasites. P. falciparum Dd2 growth, SYBR Green, 72 h; hits give low values. activity change, % at 10 µM. 94,000 compounds, 2.3% hits; in the data active = activity change below about -80%; inconclusive = no clear call, values can overlap the other calls
C diff growth: blocks growth of Clostridium difficile | Clostridium difficile clinical isolate growth, OD600, 24 h; hits give low values | growth activity, negative = inhibition, % at 16 µg/mL (by protocol) | 86,000 compounds, 0.25% hits | AID 1259249;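 active = mean growth activity at or below -80% and every replicate also at or below -80%; inconclusive = mean at or below -80% but some replicate above -80%; inactive = mean growth activity above -80%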
T cruzi growth-1: T. cruzi proliferation inhibition; T. cruzi beta-gal in NIH3T3, GalScreen luminescence, 90 h; inhibition, % at 8.34 µM; 77,000 compounds, 5.9% hits; AID 624255;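 active = mean inhibition above about 93%, with at least 55% of replicates each passing it, limit read from the data, passing the limit was not always enough; inconclusive = only one of those two conditions holds; inactive = neither condition holds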
T cruzi growth-2: Trypanosoma cruzi proliferation inhibition; T. cruzi beta-gal in NIH3T3, GalScreen luminescence, 90 h; AID 651739; shares compounds with T cruzi growth-1; inhibition, % at 8.35 µM; 5,600 compounds, 72% hits;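 active = mean replicate inhibition above about 95% and at least 55% of replicates individually reaching it, limit read from the data; inconclusive = only one of the two criteria is met; inactive = neither criterion is met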
T cruzi growth-3: blocks T. cruzi growth in NIH3T3 host cells; shares compounds with T cruzi growth-1; 5,600 compounds, 21% hits; T. cruzi beta-gal in NIH3T3, GalScreen luminescence, 90 h; inhibition, % at 2.09 µM; AID 651740;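 active = mean inhibition above about 95%, with at least 55% of replicates also reaching it, limit read from the data; inconclusive = meets just one of the two conditions; inactive = meets neither condition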
3T3 cytotox: kills mouse NIH/3T3 fibroblasts; shares compounds with T cruzi growth-1; NIH/3T3 viability, CellTiter-Glo ATP luminescence, 90 h; cytotoxicity (signal decrease), % at 8.35 µM; 5,600 compounds, 14% hits; AID 651742;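 active = mean signal decrease across replicates above about 35% based on untreated-well scatter, with enough replicates individually passing, limit read from the data; inconclusive = no rule stated though some were filed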
NIH3T3 tox 2: NIH/3T3 (mouse) viability loss. shares compounds with T cruzi growth-1. NIH/3T3 viability, CellTiter-Glo ATP luminescence, 90 h. inhibition, % at 24.9 µM. 5,600 compounds, 56% hits;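 active = mean loss of cell viability signal at or above a set limit, and enough replicates individually reaching it; inconclusive = meets only the mean limit or only the replicate share; inactive = meets neither condition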
Numbers stand for hits; . = inactive; ? = inconclusive; / = no result shown; ! = not confirmed by another sample. An excerpt weighted towards active compounds, which were near 6.7% of everything screened.

SMILES	Pf Dd2 growth	C diff growth	T cruzi growth-1	T cruzi growth-2	T cruzi growth-3	3T3 cytotox	NIH3T3 tox 2
COc1cccc(S(=O)(=O)N2CCCCN3[C@@H](CO)[C@H](c4ccc(C#CC5CC5)cc4)[C@@H]3C2)c1	.	.	107.3	108.7	.	.	104.5
N#C[C@@H]1[C@@H](c2ccc(-c3ccccc3F)cc2)[C@H](CO)N1C(=O)C1CC1	.	.	.	/	/	/	/
Cc1ccccc1S(=O)(=O)N(C)C[C@H]1OCc2ccccc2-c2ccccc2C(=O)N([C@H](C)CO)C[C@@H]1C	.	.	?	95	.	.	.
C[C@@H]1CN([C@H](C)CO)C(=O)Cc2cc(NC(=O)Nc3ccccc3)ccc2O[C@@H]1CN(C)S(=O)(=O)c1ccc(Cl)cc1	.	.	.	/	/	/	/
C[C@H]1CN([C@@H](C)CO)S(=O)(=O)c2ccc(C#Cc3ccccn3)cc2O[C@H]1CN(C)CC1CC1	.	.	.	/	/	/	/
O=C(Nc1cc(F)ccc1F)N[C@@H]1CC[C@H](CCn2cc(C3CCCCC3)nn2)O[C@@H]1CO	.	.	/	/	/	/	/
O=C(C[C@H]1C[C@@H]2c3cc(NC(=O)Nc4ccccc4F)ccc3O[C@@H]2[C@H](CO)O1)NCc1ccccn1	.	.	109	.	.	.	.
O=C(c1ccccn1)N1CC[C@@H]2[C@H]1c1cc(-c3ccccc3F)ccc1N[C@@H]2CO	.	.	.	/	/	/	/
C/C=C/c1ccc2c(c1)O[C@H](CN(C)Cc1cccnc1)[C@@H](C)CN([C@@H](C)CO)S2(=O)=O	.	.	114	103	105	.	54
O=C(C1CCCC1)N1CCCCN2[C@H](CO)[C@@H](c3ccc(C#CC4CC4)cc3)[C@H]2C1	.	.	109	107	.	.	49
O=C(c1ccccc1)N1CC[C@@H]2[C@@H](CO)Nc3ccc(-c4ccc(F)cc4)cc3[C@@H]21	?	.	.	/	/	/	/
O=C(C[C@H]1C[C@@H]2c3cc(NC(=O)c4ccc5c(c4)OCO5)ccc3O[C@@H]2[C@H](CO)O1)NCCN1CCCCC1	.	.	.	/	/	/	/
CCCNC(=O)C[C@@H]1CC[C@H]2[C@@H](COc3ccc(NC(=O)NCCC)cc3C(=O)N2C)O1	.	.	/	/	/	/	/
O=C(c1ccc(F)cc1)N1CCCCN2[C@H](CO)[C@@H](c3ccc(-c4ccccc4)cc3)[C@@H]2C1	.	.	.	/	/	/	/
COc1ccc(CN(C)C[C@@H]2Oc3c(NC(=O)Nc4c(C)noc4C)cccc3C(=O)N([C@H](C)CO)C[C@@H]2C)cc1	.	.	.	/	/	/	/
C[C@H](CO)N1C[C@H](C)[C@@H](CN(C)Cc2cccc(F)c2)Oc2cc(-c3ccccc3)ccc2S1(=O)=O	.	.	107	.	.	43	101
COc1cccc(-c2ccc3c(c2)[C@H]2[C@H](CCN2S(=O)(=O)c2ccc(F)cc2)[C@@H](CO)N3C)c1	.	.	.	/	/	/	/
O=C(c1ccccc1)N1CC(=O)N2[C@H](CO)[C@H](c3ccc(C4=CCCC4)cc3)[C@@H]2C1	.	.	/	/	/	/	/
O=C(C[C@@H]1CC[C@H]2[C@@H](COC[C@H](O)CN2C(=O)Nc2ccc(F)cc2)O1)NC1Cc2ccccc2C1	.	/	.	/	/	/	/
COC(=O)C[C@@H]1CC[C@H]2[C@@H](COC[C@@H](O)CN2CCC(F)(F)F)O1	/	.	.	/	/	/	/
CC(=O)N[C@H]1C=C[C@@H](CC(=O)NCc2ccc(Cl)cc2)O[C@H]1CO	.	.	.	/	/	/	/
O=C(N[C@H]1CC[C@H](CC(=O)N2CCCCC2)O[C@@H]1CO)c1ccccn1	.	.	.	/	/	/	/
C[C@H](CO)N1C[C@H](C)[C@H](CN(C)C)Oc2ccc(NC(=O)CCCCCC(=O)Nc3ccccc3N)cc2CC1=O	.	.	/	/	/	/	/
C[C@@H]1CN([C@H](C)CO)C(=O)c2cc(NS(=O)(=O)c3ccc(Cl)cc3)ccc2O[C@H]1CN(C)Cc1ccc(C(F)(F)F)cc1	.	.	.	/	/	/	/
O=C(Nc1cccc(F)c1)N1CCCCN2[C@H](CO)[C@H](c3ccc(-c4ccccc4F)cc3)[C@H]2C1	.	.	101.3	104.3	111.7	117.1	104.4
SMILES	Pf Dd2 growth	C diff growth	T cruzi growth-1	T cruzi growth-2	T cruzi growth-3	3T3 cytotox	NIH3T3 tox 2
CC(C)NC(=O)N(C)C[C@@H]1OCCCC[C@H](C)Oc2ccc(NC(=O)Nc3ccc(C(F)(F)F)cc3)cc2C(=O)N([C@H](C)CO)C[C@@H]1C	.	.	99.7	99.7	.	.	.
C[C@@H]1CN([C@H](C)CO)C(=O)Cc2cc(NC(=O)Cc3ccccc3)ccc2O[C@@H]1CN(C)Cc1ccc(C(=O)O)cc1	.	.	.	/	/	/	/
COc1cccc(NC(=O)N(C)C[C@H]2Oc3cc(-c4ccccc4OC)ccc3S(=O)(=O)N([C@H](C)CO)C[C@@H]2C)c1	.	.	/	/	/	/	/
C[C@H](CO)N1C[C@H](C)[C@H](CN(C)C(=O)c2ccccc2F)Oc2ncc(C#Cc3cccc(F)c3)cc2C1=O	.	.	.	/	/	/	/
COCC#Cc1ccc([C@@H]2[C@H](CO)N3CCCCN(S(=O)(=O)c4cccc(OC)c4)C[C@@H]23)cc1	.	.	106.5	103.0	.	.	44.9
C[C@H](CO)N1C[C@H](C)[C@@H](CN(C)Cc2ccc(Cl)c(Cl)c2)Oc2ccc(NC(=O)NC3CCCCC3)cc2C1=O	.	.	.	/	/	/	/
C/C=C/c1ccc([C@@H]2[C@@H](CO)N(C(C)=O)[C@H]2CN(CC)C(=O)CC)cc1	.	.	101	106	.	.	.
CCC(=O)N(C)C[C@H]1Oc2ncc(C#CCC(C)C)cc2C(=O)N([C@H](C)CO)C[C@@H]1C	.	.	.	/	/	/	/
Cc1cccc(S(=O)(=O)N2C[C@H](O)COC[C@@H]3O[C@H](CC(=O)Nc4ccc(-c5ccccc5)cc4)CC[C@H]32)c1	.	.	112	102	107	.	.
C[C@H](CO)N1C[C@H](C)[C@@H](CN(C)C(=O)c2cccc(F)c2)Oc2cc(-c3ccncc3)ccc2S1(=O)=O	.	.	109.8	.	.	.	44.2
COc1cccc(S(=O)(=O)N[C@H]2C=C[C@H](CC(=O)NCc3ccccc3)O[C@@H]2CO)c1	.	.	.	/	/	/	/
